Assay outcomes: PubChem, National Center for Advancing Translational Sciences (NCATS)
Shiga inhibitor = A qHTS for Small Molecule Inhibitors of Shiga Toxin | inhibition, % at 38.7 µM | 290,000 tested, 9.2% active | Vero cells, Shiga toxin protein synthesis inhibition reporter; in the data active = inhibition mostly above about 28%, no sharp cut-off; inactive = mostly below about 43%; note: 0% is about no effect
Tb PYK inh = qHTS of Trypanosoma Brucei Inhibitors; TbPYK enzyme, Kinase-Glo Plus ATP luminescence, 45 min; Potency, µM (top dose mostly 76.8 µM), for the others: top-dose activity, negative = inhibition, most hits filed as inhibitors; AID 624173, 2012; 410,000 tested, 0.12% active; pyruvate kinase (Trypanosoma brucei), Q57TT1; note: potency is the fitted concentration of half-maximal effect; % is set by controls: 0 for no effect and ±100 for the full control effect; nearly all actives have a fitted effect of over 50% in size
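Enzyme and substrate buffer are dispensed first and compound is pin-transferred. ADP at 130 uM final then starts the reaction, which runs 45 min at room temperature. Detection reagent is added for 10 min before luminescence is imaged.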
LmPK inh = qHTS Assay for Inhibitors of Leishmania Mexicana Pyruvate Kinase (LmPK); Q27686; 290,000 tested, 0.37% active; purified LmPK, Kinase-Glo ATP luminescence, 1 h; Potency, µM (top dose mostly 57.5 µM), for inactives: at the top dose activity change, negative = inhibition, actives largely listed as inhibitors; note: potency is the fitted concentration of half-maximal effect; % is set by controls: 0 for no effect and ±100 for the full control effect
Target sequence (Q27686 whole entry, looked up): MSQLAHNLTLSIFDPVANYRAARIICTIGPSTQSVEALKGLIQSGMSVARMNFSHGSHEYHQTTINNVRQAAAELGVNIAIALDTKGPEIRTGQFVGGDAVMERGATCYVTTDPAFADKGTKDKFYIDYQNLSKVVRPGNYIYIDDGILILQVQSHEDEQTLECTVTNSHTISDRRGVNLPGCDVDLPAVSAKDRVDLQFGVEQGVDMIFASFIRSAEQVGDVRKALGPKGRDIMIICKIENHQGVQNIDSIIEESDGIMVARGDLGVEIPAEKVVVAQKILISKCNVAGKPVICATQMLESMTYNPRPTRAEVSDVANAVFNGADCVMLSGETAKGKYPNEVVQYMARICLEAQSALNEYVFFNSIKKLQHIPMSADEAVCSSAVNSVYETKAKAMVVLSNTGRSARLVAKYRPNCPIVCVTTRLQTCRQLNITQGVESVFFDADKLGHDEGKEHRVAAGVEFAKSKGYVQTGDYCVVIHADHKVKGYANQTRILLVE
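Pyruvate kinase activity monitored as ATP production (luciferase luminescence). Conditions: 0.1 nM enzyme, 0.5 mM PEP, 0.1 mM ADP, 1 h, RT; normalized against uninhibited and no-enzyme wells.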
FBPA Giardia inh = qHTS Assay for Inhibitors of Fructose-1,6-bisphosphate Aldolase from Giardia Lamblia; Potency, µM (titrated, usually from 59.6 µM), for the others: at the highest dose activity, negative = inhibition, actives largely listed as inhibitors; AID 2451, 2010; purified Giardia FBPA; 290,000 tested, 0.71% active; note: potency is the fitted concentration of half-maximal effect; % is set by controls: 0 for no effect and ±100 for the full control effect; nearly all actives have a fitted effect of over 55% in size
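40 nM FBPA preincubated 10 min at RT with compound (up to 57.5 uM final), then substrate plus GAPDH/TPI/NAD/arsenate coupling and diaphorase/resazurin added. Fluorescence read after 20 min at RT, 525/598 nm.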
RE007 growth inh = qHTS Assay for Inhibitors of the HIV-1 protein Vpr; S. pombe RE007 Vpr strain, BacTiter-Glo ATP luminescence, 24 h; Potency, µM (titrated, usually from 92.2 µM), for inactives: at the top dose activity change, negative = less growth, actives largely listed as inhibitors; 360,000 tested, 0.21% active; active = well fitted falling curve with a large enough effect; inconclusive = small, poorly fitted or top-dose-only effect; inactive = no such curve, though single readings can be large or run the other way; note: potency is the fitted concentration of half-maximal effect; % is set by controls: 0 for no effect and ±100 for the full control effect; nearly all actives have a fitted effect of over 50% in size
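Fission yeast RE007 carrying one integrated HIV-1 vpr copy, seeded at OD 0.01 in PMG+AL medium with 23 nL pinned compound. Grown 24 h at 30 degrees; viability read by BacTiter-Glo luminescence after 5 min.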
Cycloheximide cs = Cycloheximide Counterscreen for Small Molecule Inhibitors of Shiga Toxin | cell reporter, cycloheximide protein synthesis inhibition counterscreen | max response, % | 300,000 tested, 12% active | AID 2314, 2010; in the data active = max response mostly above about 13%, no sharp cut-off; inactive = mostly below about 14%; note: read at 38.3 µM for the half of the compounds with a filed dose; 0% is about no effect
An asterisk follows results filed as active; ? = inconclusive; . = no result shown; + = active, no number; [ ] = another dose, or the depositor's remark. Many of the other results were omitted from the sample, so hits are more common in it than they were. Unless noted, calls come from the whole dose curve; as a rule, active = well fitted curve in the direction sought with a large enough effect; inconclusive = small, poorly fitted or top-dose-only effect, or another doubt; inactive = no such curve, though single readings can be large; an effect the other way counts as inactive or inconclusive.

SMILES	Shiga inhibitor	Tb PYK inh	LmPK inh	FBPA Giardia inh	RE007 growth inh	Cycloheximide cs
COC(=O)Cn1c(SCc2ccccc2)nc2ccccc21	48.4	-5.7%	-8.5%	-7.4%	-2.1%	18.5*
COc1ccc(OC(=O)c2cccnc2)cc1	-9.8	-2.6%	-1.7%	1.7%	-4.9%	-1.6
S=c1[nH]nc(-c2ccc(Br)o2)n1Cc1ccccc1	-11.6	10µM*	?	6.1%	-14.2%	0.3
CCc1ccc(NC(=O)Nn2cnnc2)cc1	24.1	-1.8%	0.9%	.	-9.9%	17.4*
COc1ccc([N+](=O)[O-])c(OC)c1C(=O)NC(=O)Nc1nc(C)cc(C)n1	-9.6	-2.7%	3.9%	-23.6%	6.7%	0.5
CNCCCOc1cccc(Oc2ccccc2)c1	100.2*	2.7%	-3.3%	?	12.7%	34.1*
Clc1ccc(-c2ccnc(-n3cccc3)n2)s1	16.0	-2.8%	0.1%	-3.3%	-21.4%	8.4
CCOCCc1nn2c(=O)cc(CSCC(=O)Nc3ccccc3)nc2s1	14.5	-1.8%	3.1%	.	2.8%	21.3*
C/C(NC(=O)c1ccccc1F)=C1\C(=O)C[C@@H]2[C@H]1C2(C)C	34.7	-13.2%	0.6%	-3.3%	-27.8%	13.9*
O=C(NC1CCCCC1)c1cc(-c2ccc(F)cc2)on1	36.5	1.7%	-0.8%	7.3%	-0.1%	11.9*
O=C(CSc1nncn2c1cc1occc12)Nc1ccccc1C(F)(F)F	.	1.5%	.	.	.	.
Nc1nnc(CC(=O)N/N=C/c2cccc(OCCOc3ccccc3)c2)s1	68.7*	-8.8%	1.3%	1.0%	-14.9%	40.5*
COc1ccc(C(=O)C(=NNc2ccccc2)c2ccc(OC)cc2)cc1	.	0.4%	.	.	5.1%	.
COc1cccc(Nc2ncc3nc(C)c(=O)n(CCC#N)c3n2)c1	.	1.4%	.	-19.7%	.	.
Cc1ccc(/C=C(\C#N)C(=O)NCCN2CCOCC2)cc1	-8.4	-6.5%	0.4%	-1.9%	15.6%	-8.9
COc1ccc(CNC(=O)COCc2cc(-c3cccs3)on2)cc1	.	-2.2%	.	.	.	.
Nc1ccc(N2CCN(c3ccccc3)CC2)c(F)c1	57.4*	0.2%	-1.1%	-2.4%	-20.0%	14.4*
COc1ccc(CNC(=O)Cc2csc3nc(-c4ccc(F)cc4)cn23)cc1	.	1.5%	.	.	.	.
CC(C)=CCN1CCN(Cc2cnc(N3CCOCC3)s2)CC1CCO (configuration not stated)	97.8*	-4.5%	1.7%	1.8%	0.5%	57.7*
Cc1ccc(-c2noc(-c3ccccc3C(=O)N3CCN(C)CC3)n2)cc1	59.6	9.2%	4.1%	7.1%	-9.6%	12.9
FC(F)C(F)(F)c1cc(-c2ccccc2)n[nH]1	29.0	-3.5%	5.6%	-0.9%	-17.9%	19.7*
CSc1ccc(C2NN=C(c3ccccc3)S2)cc1 (configuration not stated)	.	-26.7%	.	.	?	.
Cc1cc(C)c(S(=O)(=O)c2cccc(C(F)(F)F)c2)c(=O)[nH]1	2.9	-3.9%	-2.1%	6.5%	2.7%	-2.7
CCOc1ccc(-n2nc(CO)c(C(=O)NCc3cccs3)n2)cc1	.	0.6%	.	.	.	.
Cc1nc(-c2ccc(C)c(N3CCN(C(=O)Nc4ccc(Br)cc4)CC3)c2)no1	.	-7.7%	.	.	.	.
SMILES	Shiga inhibitor	Tb PYK inh	LmPK inh	FBPA Giardia inh	RE007 growth inh	Cycloheximide cs
COc1ccc(Cn2c(=O)c3oc4ccccc4c3n(CC(=O)Nc3cc(C)cc(C)c3)c2=O)cc1	.	7.5%	.	.	.	.
O=C(Nc1nc(-c2cc(Cl)sc2Cl)cs1)c1ccc(Br)s1	-4.3	-3.2%	0.8%	-1.9%	-10.0%	-5.2
COc1ccc(C(C)=O)cc1Cn1nnc(-c2ccccc2Br)n1	3.0	0.1%	4.1%	-5.6%	3.0%	0.9
O=C(O)c1c(-c2ccccc2)oc2ccc(OCc3ccc(Cl)c(Cl)c3)cc12	.	2.1%	.	.	.	.
COC(=O)c1cc(-c2cccc(OC)c2)n[nH]1	49.0*	3.8%	-10.1%	-0.7%	-13.5%	23.8*
COc1ccc(CCNc2cc(C)nc3c(-c4ccc(Cl)cc4)cnn23)cc1OC	-8.3	3.0%	5.9%	-9.9%	-5.8%	6.2
COc1ccc(C(=O)/C=C/Nc2ccc(S(N)(=O)=O)cc2)cc1OC	31.7	3.8%	-1.2%	3.2%	-9.9%	14.0*
CCOc1ccc(/C=N/NC(=O)CCC(=O)Nc2ccc(F)cc2)cc1	13.6	-12.7%	-6.1%	5.5%	15.9%	3.0
CCOC(=O)c1cnc2ccccc2c1NCc1ccco1	52.1*	3.0%	-0.4%	-9.4%	-3.6%	22.6*
C(=N\N1CCN(Cc2ccccc2)CC1)/c1ccccc1	68.6*	4.1%	-2.0%	3.9%	-3.6%	38.6*
Cc1nc2cc(N)ccc2n1C1CCCCC1	-12.3	-23.8%	4.1%	-24.0%	-1.2%	10.0
O=C(Nc1cc(-c2ccc(Cl)cc2)no1)c1ccc(F)cc1	.	3.1%	.	.	.	.
COc1ccc2c(c1OC)C(=O)N1N=C(c3ccc(Cl)cc3)CC21 (configuration not stated)	8.2	-4.6%	-0.2%	5.0%	-0.9%	13.0*
O=C(O)c1ccc(Nc2nc(-c3cccnc3)cs2)cc1	14.9	-11.6%	0.7%	2.8%	7.4%	1.5
CCCN(C(=O)c1nn(-c2ccc(OC)cc2)c(=O)c2c1c1ccccc1n2C)c1ccc(CC)cc1	.	0.0%	.	.	.	.
CCSc1nnc(NC(=O)C(C)(C)C)s1	69.5*	-1.7%	-3.7%	-10.1%	-3.1%	29.1*
S=C(NCCc1ccccc1)Nc1cnc2ccccc2c1	60.7*	-7.1%	1.0%	-2.3%	-2.4%	31.3*
O=C(Nc1cnccn1)Nc1ccc(Cl)cc1Cl	75.6*	-4.9%	1.3%	1.7%	-2.6%	28.6*
NC(=O)c1cc(-c2csc(-c3cccnc3)n2)ccc1O	60.5*	-8.0%	-3.4%	-8.3%	9.2%	15.4
COc1ccc(N=N/C(=C\O)C(=O)c2ccco2)cc1	83.5*	-8.0%	-2.7%	3.4%	48.0%	39.6*
Cc1cc(NC(=O)c2ccc(Cl)cc2Cl)no1	.	0.2%	2.0%	4.4%	-3.6%	42.1*
CCOC(=O)C1CCN(Cc2ccc(O)c3ncccc23)CC1	110.2*	-3.7%	4.1%	?	-8.3%	21.7*
COc1ccc(NC(=O)N2CCCC3(CCN(S(C)(=O)=O)CC3)C2)cc1	.	0.2%	.	-10.2%	.	.
CSc1sccc1/C=N/NC(=O)c1ccncc1	+	-0.4%	-4.1%	-7.9%	2.0%	16.6
C/C(=N\NC(=O)COc1ccc(C#N)cc1)c1ccc(N2CCOCC2)cc1	26.1*	-4.5%	0.1%	8.2%	10.7%	6.4
CCN(CC)c1cc2c(cc1F)c(=O)c(S(=O)(=O)c1ccc(OC)cc1)cn2CC	.	1.4%	.	.	.	.
